# Sampled rows, rich in hits. Any-hit rate of the full collection: about 11%.
# IMPase cell inh – cell-permeable inhibitors of inositol monophosphatase (IMPase) | CHO-M1 cells, IP1 accumulation, HTRF TR-FRET ratio | inhibition (IP1 accumulation), % at 46.1 µM | 120,000 tested, under 10 active | AID 901; active means well fitted curve in the direction sought with a large enough effect in the signal ratio, not every such curve was filed as active; inconclusive means small, poorly fitted or top-dose-only effect, or a change in a side signal; inactive means no such curve, though single readings can be large or run the other way; the % refers to the signal ratio;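 further: cells stimulated with carbachol in lithium chloride buffer; higher means more IMPase inhibition seen as more IP1 and lower FRET ratio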
#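 CHO-M1 cells (CHO stably expressing M1 receptor), compound up to 46 uM final, stimulated with carbachol (50 uM as added) in buffer with 50mM LiCl, pH 7.4, 30 min at 37C. Cytosolic IP1 read by TR-FRET; AC50 from Hill fits.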
# HPGD block – blocks human HPGD enzyme activity | P15428 | purified HPGD, NADH fluorescence kinetic, PGE2 substrate | Potency, µM, actives largely listed as inhibitors | 150,000 tested, 4.3% active | AID 894; active means well fitted inhibition curve with a large enough effect, not every such curve was filed as active; inconclusive means small, poorly fitted or top-dose-only effect, or another doubt; inactive means no such curve, though single readings can be large or run the other way
#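 NADH formation kinetics: reaction with 30 uM PGE2 and 1 mM NAD+ (final), 20 nM enzyme, Tris-HCl pH 8 with Tween 20, after 15 min compound preincubation at room temperature. Fluorescence change, last versus first of five reads.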
# PNC assembly inh – perinucleolar compartment assembly inhibition | PC3M PTB-GFP, PNC prevalence imaging, 16 h; active compounds read low | activity change (PNC), negative = inhibition, % at 10 µM | 140,000 tested, 3.1% active | AID 2417;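 active means readout at or below -70, meaning at least 70% loss of cells showing the perinucleolar compartment, a nuclear body marking cancer cells; inconclusive means readout between -30 and a set limit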
#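 PC3M cells stably expressing PTB-GFP, 750–1000 cells/well, treated 16 h at 37 °C with compound (23 nl of library stock), in duplicate. After paraformaldehyde fixation and Hoechst stain, imaged at 20x; PNC prevalence scored by image analysis.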
# ALOX12 inhib – 12-hLO (ALOX12) enzyme inhibition | AID 1452 | purified 12-hLO, xylenol orange hydroperoxide absorbance | Potency, µM (series often up to 57.1 µM), most hits filed as inhibitors | 150,000 tested, 0.12% active; further: nearly all actives have a fitted effect of over 55% in size
# Target sequence (P18054 whole entry, looked up): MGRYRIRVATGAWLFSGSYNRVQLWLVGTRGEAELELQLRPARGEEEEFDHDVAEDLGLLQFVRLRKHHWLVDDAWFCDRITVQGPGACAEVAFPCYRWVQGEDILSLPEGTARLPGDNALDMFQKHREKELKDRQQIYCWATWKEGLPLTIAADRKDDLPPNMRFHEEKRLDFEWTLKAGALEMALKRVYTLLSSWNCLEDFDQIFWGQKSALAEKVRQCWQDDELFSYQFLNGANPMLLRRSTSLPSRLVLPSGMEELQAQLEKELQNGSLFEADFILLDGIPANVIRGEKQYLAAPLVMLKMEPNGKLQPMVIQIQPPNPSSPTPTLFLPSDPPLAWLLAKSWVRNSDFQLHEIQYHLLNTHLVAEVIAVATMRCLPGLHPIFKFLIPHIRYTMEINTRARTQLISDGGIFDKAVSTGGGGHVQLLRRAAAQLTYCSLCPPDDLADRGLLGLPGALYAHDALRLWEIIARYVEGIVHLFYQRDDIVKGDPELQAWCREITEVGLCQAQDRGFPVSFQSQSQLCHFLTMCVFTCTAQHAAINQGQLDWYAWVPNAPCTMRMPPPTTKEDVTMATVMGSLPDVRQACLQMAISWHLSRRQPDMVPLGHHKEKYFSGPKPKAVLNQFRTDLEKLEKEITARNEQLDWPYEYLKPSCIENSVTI
#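 Lipoxygenase turnover measured by absorbance at 573 and 405 nm after Fe-XO development. Human 12hLO 150 nM, arachidonate 40 uM, pH 7.0 Hepes buffer with detergent; 15 min compound preincubation, 30 min reaction.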
# IMPase Li cell – membrane-permeable IMPase blocker, potentiated with lithium. CHO-M1 cells, IP1 TR-FRET (IP-One), carbachol + lithium. Potency, µM (doses to about 59.4 µM), actives largely listed as inhibitors. 210,000 tested, 0.35% active;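 further: IP1 builds up when IMPase is blocked and the TR-FRET signal falls; nearly all actives have a fitted effect of over 50% in size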
#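 CHO cells stably expressing M1 receptor (2000/well) were cultured 16–30 h, then exposed to compounds with a small lithium addition for 30 min at 37C. IP1 was measured by TR-FRET competition; AC50 from Hill fits.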
# ALDH1A1 block – ALDH1A1 (human) enzyme inhibition | P00352 | Purified ALDH1A1, NADH fluorescence, propionaldehyde substrate | Potency, µM (top dose mostly 75.3 µM), usual class: inhibitors | 220,000 tested, 7.3% active | AID 1030; active means well fitted inhibition curve with a large enough effect, not every such curve was filed as active; inconclusive means small, poorly fitted or top-dose-only effect, or another doubt; inactive means no such curve, though single readings can be large or run the other way
# Numbers stand for hits; 0 = inactive; ? = inconclusive; - = no result given; ! = not confirmed by another sample; [ ] = dose if it differs, or a comment. Unless noted, the call rests on the fitted dose curve; in most records, active means well fitted curve in the direction sought with a large enough effect; inconclusive means small, poorly fitted or top-dose-only effect, or another doubt; inactive means no such curve, though single readings can be large; an effect the other way counts as inactive or inconclusive.
SMILES,IMPase cell inh,HPGD block,PNC assembly inh,ALOX12 inhib,IMPase Li cell,ALDH1A1 block
CCS(=O)(=O)N1CCC(C(=O)NCCC2=CCCCC2)CC1,0,0,?,0,0,?
Cc1noc(C)c1-c1nccc(N2CCNCC2)n1,-,0,-,0,0,0
Cc1cc(N2CCOCC2)nc2ccc(Cc3ccc4nc(N5CCOCC5)cc(C)c4c3)cc12,-,?,-,0[11.4 µM],0,?
O=[N+]([O-])c1cc(/C=N/O)ccc1Sc1ccccc1,0,25µM,0,0,0,?
N#C/C(=C\c1cc(Cl)cc(Cl)c1O)C(=O)NC1CCCCC1,0,?,0,0,0,31.6µM
COc1ccc(N=C2S/C(=C\c3ccc(OC(C)C(=O)O)c(OC)c3)C(=O)N2CCc2c[nH]c3ccccc23)cc1 (centres undefined),-,-,-,-,0,14.1µM
COc1nc(NCCO)nc(Nc2ccccc2F)n1,-,-,-,-,0,0
CC(=O)NCCNc1nc(-c2ccccc2Cl)nc2ccccc12,-,0,-,0,0,?
CCCCCCCCCc1nc2sc3c(c2c(=O)n1NC(=O)c1ccc([N+](=O)[O-])cc1)CC(C)(C)OC3,-,0,?,0,0,7.1µM
COC(=O)CSc1nc(C(C)C)nc2ccccc12,?,0,0,0,0,0
CN(C)CCCN1c2ccccc2Sc2ccc3ccccc3c21,-,0,-,0[11.4 µM],0,0[13.5 µM]
CC(C)c1ccccc1OCCCCCNCCO,0,0,0,0,0,18µM
COCCCN(CCCN)Cc1ccco1,0,0,0,0,0,0
CCOc1ccc(NC(=O)CCS(=O)(=O)c2ccc3c(c2)CCCN3C(C)=O)cc1,0,0,0,0,0,19µM
CC(C)CCNC(=O)C(c1ccncc1)N(Cc1cccs1)C(=O)Cn1nnc(-c2ccc(F)cc2)n1 (centres undefined),0,0,-100,0,0,?
O=C(CNc1ccccc1)N/N=C/c1ccc([N+](=O)[O-])cc1,0,0,0,0,0,3.5µM
O=C1C(c2ccccc2)SC(=Nc2ccccc2)N1S(=O)(=O)c1ccccc1 (centres undefined),0,14µM,0,0,0,3.2µM
CNC(=O)[C@H]1O[C@@H](n2cnc3c(NCc4ccc(N)cc4)ncnc32)[C@H](O)[C@H]1O,-,0,-,-,0,0
c1ccc(-c2cc(N3CCCCC3)nc(-c3ccccc3)n2)cc1,0,?,?,0,0,0
Oc1ccc(-c2nc(=S)[nH][nH]2)cc1,0,?,0,?,0,?
O=C(O)c1cn(-c2ccc(N3CCCC3)c(F)c2)c2c(F)c(F)c(F)cc2c1=O,-,-,-,-,0,16µM
COc1ccc(-c2nnc3c4ccccc4c(-c4ccccc4)nn23)cc1,0,-,-,-,-,-
O=C(COc1ccc(S(=O)(=O)N2CCc3ccccc32)cc1Cl)NCc1ccccn1,0,0,?,0,0,14µM
COc1ccc(CC(=O)OCC(=O)NC(=O)NC(C)C)cc1,0,0,0,0,0,0
c1ccc(-c2ccccc2OCCCCN2CCCCCC2)cc1,-,-,-,-,0,?
SMILES,IMPase cell inh,HPGD block,PNC assembly inh,ALOX12 inhib,IMPase Li cell,ALDH1A1 block
Cc1ncoc1C(=O)Nc1ccc(Oc2ccccc2)cc1,0,0,0,0,0,0
Cc1ccc(CNC(=O)[C@H](C)[C@H]2C[C@]2(C)[C@H](NC(=O)OCc2ccccc2)c2ccccc2)c(F)c1F,-,0,-,0,0,3.16µM
COC(=O)c1cc(NC(=O)c2ccc(Cn3cc(Cl)cn3)o2)cc(C(=O)OC)c1,0,1.26µM,0,0,0,0
CN(NC(=O)/C=C/C(=O)O)c1ncc(C(F)(F)F)cc1Cl,-,-,-,-,0,2.8µM
CCOCCn1c(-c2ccc(OC)cc2)nc2ccccc21,0,0,-106,0,0,0
COc1ccccc1NNC(=O)c1cccnc1Oc1ccccc1,-,-,-,-,-,14.1µM
O=C(NNC(=O)c1sc2cccc(Cl)c2c1Cl)Nc1ccccc1,0,0,?,0,0,?
COc1ccc(-n2c(=O)cnc3cnc(Oc4cccc(Cl)c4)nc32)cc1,-,0,-,0,0,?
O=C(CCCOc1ccc(Cl)cc1Cl)Nc1ccncc1,0,14µM,0,0,0,?
CS(=O)(=O)N1CCN(c2ccccc2NC(=S)NC(=O)c2cccs2)CC1,-,-,-,-,0,0.45µM
N#CC1=C(N2CCCCC2)c2cc3c(n2C1=O)CCCC3,?,25µM,0,0,0,8.9µM
Cc1ccsc1-c1n[nH]c(=S)n1C1CCCCC1,-,0,0,0,0,0
COC(=O)c1nnc(C(=O)N(C)Cc2ccccc2)c2[nH]c3ccccc3c12,-,0,-,-,0,?
O=C(COc1ccc([N+](=O)[O-])cc1Cl)NCC1CCCO1 (centres undefined),-,-,-,-,0,0
CCN1/C(=C/c2ccc3cc(C)ccc3[n+]2CC)Sc2ccccc21,-,0,-93,0,0,0
Cc1ccc(/C=N/N2CCN(Cc3ccc(Cl)cc3)CC2)o1,0,0,0,0,0,7.9µM
CCCCCCCC/C=C\CCCCCCCC(=O)OC[C@@H](O)COP(=O)(O)O,-,0,-,0,0,0
O=C(Cn1cnc2cc([N+](=O)[O-])ccc2c1=O)NCCc1ccc(F)cc1,-,-,-,-,0,32µM
CCOC(=O)N1CCN(C(=O)CSc2nnc(C3COc4ccccc4O3)o2)CC1 (centres undefined),0,0,0,0,0,32µM
CC(=O)c1cc(C)oc1C,-,0,-,0,0,0
Cc1ccc(-c2nn3c(C)nnc3s2)cc1NC(=O)c1ccc(OC(C)C)cc1,0,1.12µM,?,0,0,12.6µM
CCc1nnc(NC(=O)c2cccnc2SC)s1,-,-,-,-,0,0
Cn1c2c(c(=O)c3ccccc31)CCC(C)(C)O2,-,28.2µM,?,0,0,0
CC(=O)OC[C@@H]1O[C@H](CCO/N=C(\C)CCN2CCCc3nc(C)c(C)cc32)C=C[C@@H]1OC(C)=O,-,-,-,-,-,0[13.5 µM]

# Bioassay records (PubChem BioAssay)
